Test results as given in PubChem BioAssay (Tox21).
Unmarked numbers belong to inactive results. Inconclusive results are not listed. A call without a number means that no potency is given here. Active and inactive are the calls of the source. Unless noted, the call rests on the fitted dose curve; in most records, active means well fitted curve in the direction sought with a large enough effect in the repeat runs; inconclusive means weak or mixed curves; inactive means no such curve, though single readings can be large; an effect the other way counts as inactive or inconclusive.

Tests used:
[1] = qHTS RealTime-Glo MT Cell Viability Assay in HEK293 cells - 24 hour (AID 1224886); further: top concentration of the series differs between compounds; nearly all actives have a fitted effect of over 50% in size
How it was run: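 Nonlytic real-time viability readout: viable cells convert prosubstrate to NanoLuc substrate, giving luminescence proportional to live cell number. HEK293, 600 cells/well, compound added after 5 h, continuous culture at 37 C.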

[2] = qHTS RealTime-Glo MT Cell Viability Assay in HEK293 cells - 8 hour (AID 1224887); further: top concentration of the series differs between compounds; nearly all actives have a fitted effect of over 50% in size
How it was run: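 Real-time viability in HEK293: signal arises when living cells convert a prosubstrate for NanoLuc in the medium, so luminescence tracks viable cell number. Compound (23 nL, DMSO) added 5 h post-seeding; kinetic reads at 0–40 h, 37 C.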

[3] = A CellTox Green Cytotoxicity Assay to monitor cytotoxicity in HEK293 cells - 16 hour (AID 1224888); further: nearly all actives have a fitted effect of over 35% in size
How it was run: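 Cells (HEK293, 600/well) and dye reagent are dispensed together. After 5 h at 37 C, 23 nL compound is pinned in. Plates stay at 37 C for 40 h with fluorescence read at 0h, 8h, 16h, 24h, 32h and 40h.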

[4] = qHTS RealTime-Glo MT Cell Viability Assay in HepG2 cells - 0 hour (AID 1224889); further: nearly all actives have a fitted effect of over 50% in size
How it was run: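 Luminescence read-out: viable HepG2 cells reduce a prosubstrate to a NanoLuc substrate, giving a signal proportional to live cell number. Reads taken at 0, 8, 16, 24, 32 and 40 h of compound exposure at 37 C.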

[5] = A CellTox Green Cytotoxicity Assay to monitor cytotoxicity in HepG2 cells - 8 hour (AID 1224890); further: nearly all actives have a fitted effect of over 45% in size; further: potency means the concentration at half of the fitted maximal effect
How it was run: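 Cells and non-lytic dye reagent are dispensed together (600 HepG2 cells/well) and incubated 5 h before DMSO compound transfer. Kinetic fluorescence is then recorded in the same wells during 40 h at 37 C.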

[6] = qHTS assay to identify small molecule antagonists of the estrogen receptor alpha (ER-alpha) signaling pathway using the BG1 cell line in the presence of 0.1 nM 17-beta-estradiol - cell viability counter screen (AID 1259241); further: nearly all actives have a fitted effect of over 40% in size
How it was run: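 VM7Luc4E2 cells (endogenous full-length ER-alpha, 4xERE-luciferase), cultured 5 days in charcoal-stripped serum, exposed to compounds with 0.1 nM 17beta-estradiol (final) for 22 hr at 37C. Viability read in same wells as live-cell protease fluorescence after 30 min.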

[7] = qHTS assay to identify small molecule antagonists of the androgen receptor (AR) signaling pathway using the MDA cell line in the presence of 0.5 nM R1881 - cell viability counter screen (AID 1259242); further: nearly all actives have a fitted effect of over 45% in size
How it was run: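 Steps: plate MDA-kb2 cells, rest 5 hr at 37C without CO2; pin in compounds in DMSO; add R1881 to 0.5 nM final; incubate 16 hr; add CellTiter-Fluor, 30 min; read fluorescence.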

[8] = biological target: Estrogen receptor (Homo sapiens) (UniProt P03372); assay: qHTS assay to identify small molecule antagonists of the estrogen receptor alpha (ER-alpha) signaling pathway using the BG1 cell line in the presence of 0.1 nM 17-beta-estradiol (AID 1259244); further: nearly all actives have a fitted effect of over 50% in size
How it was run: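 Antagonist mode: compounds in DMSO are pinned onto VM7Luc4E2 reporter cells, 0.1 nM final 17beta-estradiol is added, and after 22 h at 37C luciferase luminescence is measured with ONE-Glo.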

[9] = qHTS assay to identify small molecule phospholipidosis (PLD) inducers (AID 1259344; active means well fitted curve in the direction sought with a large enough effect; an effect the other way counts as inactive or inconclusive)
How it was run: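 Read-out is LipidTOX Red fluorescence (ex 595/em 615) imaged in HepG2 cells after 24 h compound exposure at 37 C, with Hoechst nuclear counterstain (ex 352/em 461) allowing per-cell normalisation.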

[10] = qHTS assay to identify small molecule HDAC inhibitors (AID 1259364); further: potency means the concentration at half of the fitted maximal effect;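 further: wild-type HCT-116 cells with endogenous class I/II HDAC activity; nearly all actives have a fitted effect of over 45% in size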; on activity change, negative = inhibition: top concentration of the series differs between compounds
How it was run: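 Cells (HCT-116, wild type) are seeded at 1,500 per well, incubated overnight, treated with compound in DMSO for 2 hr, then developed with HDAC-Glo I/II reagent for 30 min at room temperature.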

[11] = qHTS assay to identify small molecule HDAC inhibitors - cell viability counter screen (AID 1259365)
How it was run: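 Wild-type HCT-116 cells, 1,500/well, cultured overnight, then compound-treated 2 h at 37 C. Viability measured as ATP luminescence with CellTiter-Glo after 30 min at room temperature.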

[12] = qHTS assay to identify small molecule agonists of the sonic hedgehog signaling (Shh) pathway - cell viability counter screen (AID 1259366); further: nearly all actives have a fitted effect of over 50% in size
How it was run: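 NIH/3T3-derived Gli1-Luc reporter cells, 2,000 per well, received compound after 4 h and were treated about 23 h at 37C. Viability measured in the same wells by CellTiter-Fluor fluorescence after 1 h.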

[13] = qHTS assay to identify small molecule antagonists of the sonic hedgehog signaling (Shh) pathway - cell viability counter screen (AID 1259367); further: nearly all actives have a fitted effect of over 55% in size
How it was run: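 Fluorescence read-out (CellTiter-Fluor, 1 hr at 37C) taken after 23 hr compound treatment of 3T3 Gli1-Luc cells stimulated with conditioned medium. Cells were seeded at 2,000 per well and pre-incubated 4 hr.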

[14] = qHTS assay to identify small molecule antagonists of the sonic hedgehog signaling (Shh) pathway (AID 1259369; calls by dose curve; further: nearly all actives have a fitted effect of over 45% in size)
How it was run: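 Cells are plated and held 4hr at 37 C, compounds (DMSO) are pinned in, conditioned medium is added to stimulate the pathway, and after 24hr luciferase reagent is added for 30min before luminescence is read.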

[15] = qHTS assay to identify small molecule agonists of the androgen receptor (AR) signaling pathway in the presence of an antagonist - cell viability counter screen (AID 1259379);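 further: MDA-kb2 human breast cancer cells carrying an MMTV luciferase reporter; series mostly up to about 92 µM; nearly all actives have a fitted effect of over 25% in size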
How it was run: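 Cytotoxicity is assessed by CellTiter-Fluor in MDA-kb2 cells carrying an MMTV-driven luciferase reporter. Cells receive 3.0uM nilutamide plus compounds at 15 concentrations and incubate 16 hr at 37C without CO2 before fluorescence reading.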

[16] = qHTS assay to identify small molecule agonists of the estrogen receptor beta (ER-beta) signaling pathway - cell viability counter screen (AID 1259380); further: nearly all actives have a fitted effect of over 30% in size
How it was run: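 Cytotoxicity is measured in parallel with the reporter screen: after 16 hr compound exposure at 37C and a 2 hr LiveBLAzer step, CellTiter-Glo is added to the same ER-beta-UAS-bla HEK293T wells and luminescence read after 30 min.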

[17] = biological target: Androgen receptor (Homo sapiens) (UniProt P10275); assay: qHTS assay to identify small molecule antagonists of the androgen receptor (AR) signaling pathway using the MDA cell line in the presence of 0.5 nM R1881 (AID 1259243); further: nearly all actives have a fitted effect of over 50% in size
How it was run: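 Stably transfected MDA-kb2 cells express luciferase from an MMTV promoter bearing both AR and GR response elements. Compounds plus 0.5 nM R1881 (final) were incubated 16 hr at 37C without CO2, then luminescence measured.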

[18] = qHTS assay to identify small molecule agonists of the sonic hedgehog signaling (Shh) pathway (AID 1259368; calls by dose curve;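 further: NIH/3T3-derived 3T3Gli1-Luc cells carrying a stable Gli1-driven firefly luciferase reporter; series mostly up to about 92 µM; nearly all actives have a fitted effect of over 15% in size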)
How it was run: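 Cells of a mouse NIH/3T3 clone stably expressing luciferase under the Gli1 transcriptional response element are exposed to test chemicals for 24 hr at 37 C. Pathway activation is detected as a rise in luminescence.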

[19] = biological target: Estrogen receptor beta (Homo sapiens) (UniProt Q92731); assay: qHTS assay to identify small molecule agonists of the estrogen receptor beta (ER-beta) signaling pathway (AID 1259377; active means well fitted activation curve with a large enough effect in the signal ratio in the repeat runs, not every such curve was filed as active; the % refers to the signal ratio)
How it was run: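 ER-beta-UAS-bla HEK293T cells in medium with 2% charcoal-stripped FBS were exposed to compounds for 16 h at 37C. Beta-lactamase reporter activity was read as fluorescence after 2 h with LiveBLAzer B/G FRET substrate at room temperature.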

[20] = biological target: Estrogen receptor beta (Homo sapiens) (UniProt Q92731); assay: qHTS assay to identify small molecule antagonists of the estrogen receptor beta (ER-beta) signaling pathway (AID 1259378; active means well fitted inhibition curve with a large enough effect in the signal ratio in the repeat runs, not every such curve was filed as active; the % refers to the signal ratio)
How it was run: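 ER-beta-UAS-bla HEK293T cells in 2% charcoal-stripped FBS medium treated with compound plus 1nM final 17-beta-estradiol for 16 hr at 37C. Beta-lactamase reporter read by FRET substrate fluorescence after 2 hours at room temperature.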

Chain of Estrogen receptor (Homo sapiens) (P03372 whole entry, looked up): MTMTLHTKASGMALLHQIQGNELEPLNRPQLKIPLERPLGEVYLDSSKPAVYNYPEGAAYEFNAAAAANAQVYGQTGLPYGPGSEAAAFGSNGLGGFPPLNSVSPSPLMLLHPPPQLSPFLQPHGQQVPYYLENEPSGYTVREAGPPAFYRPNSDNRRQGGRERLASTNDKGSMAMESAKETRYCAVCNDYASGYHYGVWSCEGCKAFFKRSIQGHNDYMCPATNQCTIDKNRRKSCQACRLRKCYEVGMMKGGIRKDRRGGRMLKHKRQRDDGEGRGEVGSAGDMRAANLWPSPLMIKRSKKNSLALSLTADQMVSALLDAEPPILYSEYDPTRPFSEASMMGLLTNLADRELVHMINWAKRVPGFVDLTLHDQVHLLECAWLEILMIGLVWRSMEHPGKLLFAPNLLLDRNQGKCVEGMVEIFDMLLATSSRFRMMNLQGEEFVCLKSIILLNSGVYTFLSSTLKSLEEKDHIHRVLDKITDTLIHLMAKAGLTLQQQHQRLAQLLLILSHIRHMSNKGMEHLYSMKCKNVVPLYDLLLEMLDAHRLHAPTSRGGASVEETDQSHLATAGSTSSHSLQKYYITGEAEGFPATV
Chain of Estrogen receptor beta (Homo sapiens) (Q92731 whole entry, looked up): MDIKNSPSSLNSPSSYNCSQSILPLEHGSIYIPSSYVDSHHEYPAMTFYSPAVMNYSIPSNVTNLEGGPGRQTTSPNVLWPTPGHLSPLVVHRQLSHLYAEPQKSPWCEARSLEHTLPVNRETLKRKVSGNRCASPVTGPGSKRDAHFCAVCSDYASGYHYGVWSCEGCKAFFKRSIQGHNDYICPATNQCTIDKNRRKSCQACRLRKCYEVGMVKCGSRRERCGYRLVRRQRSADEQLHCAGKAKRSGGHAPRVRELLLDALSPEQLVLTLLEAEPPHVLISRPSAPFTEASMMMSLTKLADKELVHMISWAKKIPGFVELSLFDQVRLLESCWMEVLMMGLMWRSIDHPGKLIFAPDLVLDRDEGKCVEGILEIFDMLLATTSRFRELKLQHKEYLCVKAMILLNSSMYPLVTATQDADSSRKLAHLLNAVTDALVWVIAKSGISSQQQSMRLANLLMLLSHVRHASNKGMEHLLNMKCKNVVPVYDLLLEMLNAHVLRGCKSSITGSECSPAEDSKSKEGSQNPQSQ
Chain of Androgen receptor (Homo sapiens) (P10275 whole entry, looked up): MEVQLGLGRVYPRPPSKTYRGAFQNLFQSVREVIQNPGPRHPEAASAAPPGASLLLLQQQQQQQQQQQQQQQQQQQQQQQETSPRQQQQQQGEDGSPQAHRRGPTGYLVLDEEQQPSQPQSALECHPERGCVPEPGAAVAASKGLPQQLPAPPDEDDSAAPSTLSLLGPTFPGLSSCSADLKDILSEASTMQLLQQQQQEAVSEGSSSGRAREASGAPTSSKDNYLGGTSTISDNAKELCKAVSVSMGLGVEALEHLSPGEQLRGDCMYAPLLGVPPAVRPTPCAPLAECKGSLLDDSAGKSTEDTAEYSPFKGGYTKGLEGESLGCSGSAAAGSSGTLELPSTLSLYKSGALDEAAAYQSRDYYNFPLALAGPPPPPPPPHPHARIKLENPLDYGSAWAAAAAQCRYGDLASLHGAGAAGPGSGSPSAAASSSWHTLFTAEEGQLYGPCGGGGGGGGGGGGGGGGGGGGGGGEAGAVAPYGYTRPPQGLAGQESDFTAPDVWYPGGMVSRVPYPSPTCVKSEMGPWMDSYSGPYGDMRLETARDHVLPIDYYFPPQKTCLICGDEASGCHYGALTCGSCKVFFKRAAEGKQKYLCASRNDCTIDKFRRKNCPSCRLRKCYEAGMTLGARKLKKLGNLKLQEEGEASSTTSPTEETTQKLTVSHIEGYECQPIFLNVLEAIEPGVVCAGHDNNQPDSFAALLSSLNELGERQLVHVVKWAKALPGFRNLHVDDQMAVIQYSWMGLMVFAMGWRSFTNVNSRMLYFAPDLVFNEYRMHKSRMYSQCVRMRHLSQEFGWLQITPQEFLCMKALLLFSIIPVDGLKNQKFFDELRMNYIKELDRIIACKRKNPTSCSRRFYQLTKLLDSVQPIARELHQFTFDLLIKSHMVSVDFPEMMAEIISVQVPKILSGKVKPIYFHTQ

Nc1ccc(/C=C/c2ccc(N)cc2S(=O)(=O)O)c(S(=O)(=O)O)c1
activity change, negative = cytotoxicity [1]: 1.86% [at 0.29 µM] | activity change, negative = cytotoxicity [2]: 0.0792% [at 0.29 µM] | activity change [3]: 0.863% [at 0.29 µM, hits give high values] | activity change, negative = cytotoxicity [4]: 2.99% [at 0.29 µM] | cytotoxicity increase [5]: -4.57% [at 0.29 µM] | activity change, negative = cytotoxicity [6]: -1.15% [at 0.349 µM] | viability change, negative = cytotoxic [7]: 2% [at 0.349 µM] | activity change, negative = inhibition [8]: 6.51% [at 0.349 µM] | outcome [9]: inactive | activity change, negative = inhibition [10]: 6.62% [at 0.349 µM] | activity change, negative = cytotoxicity [11]: 0.175% [at 0.349 µM] | viability change, negative = cytotoxic [12]: 0.832% [at 0.349 µM] | viability change, negative = cytotoxic [13]: 1.69% [at 0.349 µM] | activity change, negative = inhibition [14]: 1.08% [at 0.349 µM] | activity change, negative = cytotoxicity [15]: 1.1% [at 0.35 µM] | activity change, negative = cytotoxicity [16]: 1.15% [at 0.349 µM]

CCN(CC)C(=O)C1CN2CCc3cc(OC)c(OC)cc3C2CC1OC(C)=O (stereo not drawn)
Potency [1]: inactive | Potency [2]: inactive | Potency [3]: inactive | Potency [4]: inactive | Potency [5]: inactive | Potency [6]: inactive | Potency [7]: inactive | outcome [17]: inactive | Potency [8]: inactive | Potency [10]: inactive | outcome [11]: inactive | Potency [12]: inactive | Potency [13]: inactive | outcome [18]: inactive | Potency [15]: inactive | outcome [16]: inactive

CC(=O)N1CCN(c2ccc(O)cc2)CC1
Potency [1]: inactive | Potency [2]: inactive | Potency [3]: inactive | Potency [4]: inactive | Potency [5]: inactive | Potency [6]: inactive | Potency [7]: inactive | outcome [17]: inactive | Potency [8]: inactive | Potency [10]: inactive | outcome [11]: inactive | Potency [12]: inactive | Potency [13]: inactive | outcome [18]: inactive | Potency [14]: inactive | Potency [19]: inactive | outcome [20]: inactive | Potency [15]: inactive

O=C(O)c1ccccc1C(=O)Nc1ccc(S(=O)(=O)Nc2nccs2)cc1
Potency [1]: inactive | Potency [2]: inactive | Potency [3]: inactive | Potency [4]: inactive | Potency [5]: inactive | Potency [6]: inactive | Potency [7]: inactive | outcome [17]: inactive | outcome [9]: inactive | Potency [10]: inactive | outcome [11]: inactive | Potency [12]: inactive | Potency [13]: inactive | outcome [18]: inactive | Potency [14]: inactive | Potency [19]: inactive | Potency [15]: inactive | outcome [16]: inactive

Cc1oc(=O)oc1CN1CCN(c2cc3c(cc2F)c(=O)c(C(=O)O)c2n3C(C)S2)CC1 (stereo not drawn)
Potency [1]: inactive | Potency [2]: inactive | Potency [3]: inactive | Potency [4]: inactive | Potency [5]: 0.535 µM (active) | Potency [6]: inactive | Potency [7]: inactive | Potency [8]: inactive | outcome [9]: inactive | Potency [10]: inactive | outcome [11]: inactive | Potency [12]: inactive | Potency [13]: inactive | outcome [18]: inactive | Potency [19]: inactive | Potency [15]: inactive | outcome [16]: inactive

CC(Cl)COP(=O)(OCC(C)Cl)OCC(C)Cl (stereo not drawn)
Potency [1]: inactive | Potency [2]: inactive | Potency [3]: inactive | Potency [4]: inactive | Potency [5]: inactive | Potency [6]: inactive | Potency [7]: inactive | Potency [8]: inactive | Potency [10]: inactive | outcome [11]: inactive | Potency [12]: inactive | Potency [13]: inactive | outcome [18]: inactive | Potency [14]: inactive | Potency [19]: inactive | outcome [20]: inactive | Potency [15]: inactive

CC(=O)c1ccc(OCC(=O)N2CCCCC2)cc1
Potency [1]: inactive | Potency [2]: inactive | Potency [3]: inactive | Potency [4]: inactive | Potency [5]: inactive | Potency [6]: inactive | Potency [7]: inactive | Potency [8]: inactive | outcome [9]: inactive | Potency [10]: 13.3 µM (active) | outcome [11]: inactive | Potency [12]: inactive | Potency [13]: inactive | outcome [18]: inactive | Potency [14]: inactive | Potency [15]: inactive | outcome [16]: inactive

CC(=O)N(CC(O)CO)c1c(I)c(C(=O)NCC(O)CO)c(I)c(C(=O)NCC(O)CO)c1I (stereo not drawn)
Potency [1]: inactive | Potency [2]: inactive | Potency [3]: inactive | Potency [4]: inactive | Potency [5]: inactive | Potency [6]: inactive | Potency [7]: inactive | Potency [8]: inactive | outcome [9]: inactive | Potency [10]: inactive | outcome [11]: inactive | Potency [12]: inactive | Potency [13]: inactive | Potency [15]: inactive
